Source: PubChem BioAssay (National Center for Advancing Translational Sciences (NCATS))
Compounds with a hit are over-represented: about 2.8% of the library has one in this group of screens.
PI5P4Ka inh: blocks human PI5P4K alpha kinase activity. P48426. PI5P4Kalpha enzyme, ADP-Glo luminescence, 60 min; stronger effect = lower value. max response, %. 330,000 tested, 1.2% active. AID 652105; active means max response of -50% or lower; inconclusive means between -30% and -50%; inactive means -30% or higher; further: value at the top dose of about 77 µM
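Reactions run in 0.038 M HEPES pH 7.4, 0.28 mM EGTA, 0.1% CHAPS and 5% DMSO, with PI5P4Kalpha, substrate, compound and 5 microM ATP final, one hour at room temperature. Readout is ADP-Glo luminescence.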
WRN helicase inh-1: inhibitors of human WRN helicase. AID 651768. 360,000 tested, 0.46% active. Potency, µM (top dose mostly 114 µM), hits mostly inhibitors. WRN helicase unwinding, fluorescent forked duplex, kinetic. Q14191; further: nearly all actives have a fitted effect of over 55% in size
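Kinetic red-fluorescence monitoring (525/598 nm) tracks WRN helicase activity after 100 nM fluorophore-quencher forked duplex and 2 mM ATP are added to 20 nM enzyme pretreated 15 min at room temperature with compound.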
POLB inh: DNA polymerase beta (human) inhibition. AID 485314. Pol beta primer extension/strand displacement, fluorescence kinetic. Potency, µM (highest dose often 114 µM), most hits filed as inhibitors. P06746. 340,000 tested, 1.3% active
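Pol beta (10 nM) and compounds were preincubated 15 min at room temperature, then 50 nM substrate (final) started primer extension/strand displacement. Reads were taken at 0 and 10 min; concentration-response data were fitted to a four-parameter Hill equation.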
POLK inh: blocks human DNA polymerase kappa activity; Q9UBT6; purified Pol kappa, fluorescent DNA synthesis assay, 10 min; Potency, µM (highest dose often 107 µM), most hits filed as inhibitors; 400,000 tested, 0.53% active
Target sequence (Q9UBT6 whole entry, looked up): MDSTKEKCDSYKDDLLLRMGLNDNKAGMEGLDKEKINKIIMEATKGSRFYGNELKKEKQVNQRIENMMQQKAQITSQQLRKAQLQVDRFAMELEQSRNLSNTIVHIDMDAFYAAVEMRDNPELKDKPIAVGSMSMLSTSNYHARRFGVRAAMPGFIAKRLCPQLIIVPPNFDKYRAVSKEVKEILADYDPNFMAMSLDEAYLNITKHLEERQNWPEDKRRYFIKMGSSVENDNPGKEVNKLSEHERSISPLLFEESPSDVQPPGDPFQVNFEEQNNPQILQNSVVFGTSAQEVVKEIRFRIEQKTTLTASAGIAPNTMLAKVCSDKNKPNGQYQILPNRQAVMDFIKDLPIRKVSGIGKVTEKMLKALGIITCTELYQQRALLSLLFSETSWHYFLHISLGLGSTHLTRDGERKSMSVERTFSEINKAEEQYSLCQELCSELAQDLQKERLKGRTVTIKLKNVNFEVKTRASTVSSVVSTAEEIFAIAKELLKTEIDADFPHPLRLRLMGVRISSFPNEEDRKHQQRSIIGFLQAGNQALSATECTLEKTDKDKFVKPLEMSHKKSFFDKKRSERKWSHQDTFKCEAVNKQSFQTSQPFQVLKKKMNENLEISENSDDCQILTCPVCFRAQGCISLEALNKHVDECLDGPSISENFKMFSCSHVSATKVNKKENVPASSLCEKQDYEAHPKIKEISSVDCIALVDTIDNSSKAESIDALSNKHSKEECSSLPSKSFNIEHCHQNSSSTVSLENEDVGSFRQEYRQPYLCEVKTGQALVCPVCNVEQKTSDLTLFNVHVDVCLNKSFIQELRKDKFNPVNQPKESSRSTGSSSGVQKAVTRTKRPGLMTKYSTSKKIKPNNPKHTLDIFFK
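Kinetic fluorescence screen: compound preincubated 15 min RT with 10 nM enzyme; 50 nM substrate (final) initiates; reads at 0/10 min.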
POLI inh: inhibitors of human DNA polymerase iota | Pol iota fluorescent replication assay, 10 min | 390,000 tested, 1% active | AID 588590 | Q9UNA4 | Potency, µM (doses to about 115 µM), hits mostly inhibitors
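Fluorescent replication assay read twice, at 0 min and 10 min after adding 50 nM (final) substrate. Enzyme (10 nM) and compounds were first incubated 15 min at room temperature; enzyme-free buffer wells were negative controls.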
Pol eta inh: inhibitors of human DNA polymerase eta; Potency, µM (series often up to 114 µM), usual class: inhibitors; AID 588591; recombinant Pol eta, fluorescent DNA replication assay; 390,000 tested, 1.2% active; Q9Y253
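Pol eta at 10 nM preincubated with compounds 15 min at room temperature; reaction started with fluorescent substrate (50 nM final) and read kinetically at 0 and 10 min.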
WRN helicase inh-2: WRN helicase inhibition, cherry-pick retest | shares compounds with WRN helicase inh-1 | WRN helicase DNA unwinding, fluorescence kinetic | Potency, µM (titrated, usually from 57.1 µM), most hits filed as inhibitors | 610 tested, 63% active | AID 720497; further: nearly all actives have a fitted effect of over 65% in size
TO DNA binding: counter-screen for WRN helicase inhibitors: DNA binding; Potency, µM (series often up to 57.1 µM), most hits filed as inhibitors; thiazole orange DNA binding displacement, fluorescence; 610 tested, 10% active; AID 720499; shares compounds with WRN helicase inh-1;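 further: drop in dye fluorescence marks compound binding to DNA; nearly all actives have a fitted effect of over 60% in size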
BLM counter: BLM helicase inhibition, WRN selectivity check | AID 720503 | Potency, µM (series often up to 57.1 µM), most hits filed as inhibitors | Recombinant BLM helicase DNA unwinding, red fluorescence | shares compounds with WRN helicase inh-1 | 610 tested, 60% active; further: nearly all actives have a fitted effect of over 60% in size
Hits are given with their value. Unless noted, the call rests on the fitted dose curve; in most records, active means well fitted curve in the direction sought with a large enough effect; inconclusive means small, poorly fitted or top-dose-only effect, or another doubt; inactive means no such curve, though single readings can be large; an effect the other way counts as inactive or inconclusive.

`CCCn1c(=O)c(C(=O)NCc2ccco2)c(O)c2ccccc21` gave PI5P4Ka inh inactive, WRN helicase inh-1 inactive, POLB inh inactive, POLK inh inactive, POLI inh inconclusive and Pol eta inh inactive.
For Cc1cc(C)cc(NC(=O)Cc2ccc(S(=O)(=O)N3CCCC3)s2)c1 the results were PI5P4Ka inh inactive, WRN helicase inh-1 inactive, POLK inh inactive, POLI inh inactive and Pol eta inh inactive.
For COc1ccc(NC(=O)CSc2nc3ccccc3nc2N2CCC(C)CC2)cc1 the results were POLB inh inactive, POLK inh inactive and POLI inh inactive.
`CN(C)c1ccc(N=Cc2ccncc2)cc1` gave POLK inh inactive and POLI inh inconclusive.
Screening O=C(Nc1ccccc1C(=O)O)c1cccc(NC(=O)c2ccccc2Br)c1 returned PI5P4Ka inh inconclusive, WRN helicase inh-1 inactive, POLB inh inactive, POLK inh inactive, POLI inh inactive and Pol eta inh inactive.
Screening O=C(CS(=O)(=O)c1nc(-c2ccc(Cl)cc2)cn1-c1ccccc1)Nc1cccc(Cl)c1 returned POLB inh inactive, POLK inh inactive, POLI inh inconclusive and Pol eta inh inactive.
Screening O=C(Cn1c2ccccc2c(=O)c2ccccc21)N/N=C/c1ccc(N2CCCC2)c([N+](=O)[O-])c1 returned PI5P4Ka inh inactive, WRN helicase inh-1 inactive, POLB inh inactive, POLK inh inactive, POLI inh inactive and Pol eta inh inconclusive.
Screening O=[N+]([O-])c1c(NCCCO)cc(Sc2nc3ccccc3s2)c2nonc12 returned WRN helicase inh-1 18.9µM, POLB inh inactive, POLK inh inconclusive, POLI inh inconclusive, Pol eta inh inactive, WRN helicase inh-2 inconclusive, TO DNA binding inactive and BLM counter inconclusive.
For O=[N+]([O-])c1cc2c(c3cccnc13)COCO2 the results were PI5P4Ka inh -56.2, WRN helicase inh-1 inconclusive, POLK inh inactive, POLI inh 39.8µM, Pol eta inh 10µM, WRN helicase inh-2 inconclusive, TO DNA binding inactive and BLM counter 15.2µM.
CCCN(CCC)C(=O)Cn1c(=O)n(-c2cccc(C(F)(F)F)c2)c(=O)c2c(C)c(C)sc21 was read as POLB inh inactive, POLK inh inactive and POLI inh inactive.
CCOC(=O)Cc1csc(NC(=O)CN2CCN(c3ccccc3)CC2)n1 was read as PI5P4Ka inh inactive, WRN helicase inh-1 inactive, POLB inh inactive, POLK inh inactive, POLI inh inactive and Pol eta inh inactive.
CCCOc1cccc(C2c3c(oc4ccc(F)cc4c3=O)C(=O)N2Cc2ccc3c(c2)OCO3)c1 (stereo not drawn) was read as POLB inh inactive, POLK inh inactive, POLI inh inactive and Pol eta inh inactive.
CCN(c1ccccc1)S(=O)(=O)c1ccc(Cl)c(NC(=O)CN(C)Cc2cccc(F)c2)c1 was read as PI5P4Ka inh inactive, WRN helicase inh-1 inactive, POLK inh inactive, POLI inh inactive and Pol eta inh inactive.
`CC(C)COC(=O)c1ccc2c(c1O)C(=O)c1ccccc1C2=O` gave PI5P4Ka inh inactive, WRN helicase inh-1 18.9µM, POLB inh inactive, POLK inh inactive, POLI inh inactive, Pol eta inh inconclusive, WRN helicase inh-2 inconclusive, TO DNA binding inactive and BLM counter inconclusive.
COc1cc2c(cc1OC)-c1cc(NCc3ccccn3)nc(=O)n1CC2 was read as PI5P4Ka inh inactive, WRN helicase inh-1 44.7µM, POLB inh inactive, POLK inh inactive, POLI inh 2.51µM, Pol eta inh inactive, WRN helicase inh-2 inactive, TO DNA binding inactive and BLM counter inactive.
